TDP1 cell noCPT – qHTS for Inhibitors of human tyrosyl-DNA phosphodiesterase 1 (TDP1): qHTS in cells in absence of CPT | DT40 Tdp1-/- hTDP1 cells, no CPT, ATP luminescence, 48 h | 420,000 tested, 15% active | Potency, µM (series often up to 46.2 µM), usual class: inhibitors; further: nearly all actives have a fitted effect of over 55% in size
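Seeded 400 DT40-hTDP1 cells/well (vehicle DMSO, no 20 nM CPT); pinned compounds; ≥48 hr at 37 °C; CellTiter-Glo luminescence as viability measure.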
IL1B secr inh – inflammasome signaling inhibition, IL-1 beta readout. THP-1 LPS/ATP IL-1B secretion, AlphaLISA, 16 h; hits give low values. activity change, % at 57.5 µM. 360,000 tested, 4.7% active; in the data active means activity change below about -50%; inconclusive means mostly about -30% to -49%
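THP-1 cells pretreated 1 hr with compounds (up to 57.5 uM final), then stimulated with LPS (250 ng/mL final) plus ATP (1.25 mM final); secreted IL-1B measured by AlphaLISA after 16 hr, decreased signal indicating inhibition.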
DT40 TDP1 CPT – DT40-hTDP1 cell growth loss with CPT | Potency, µM (top dose mostly 46.2 µM), most hits filed as inhibitors | chicken DT40 Tdp1-/-;hTDP1 cells + 20 nM CPT, ATP luminescence, 48 h | 420,000 tested, 12% active; further: nearly all actives have a fitted effect of over 55% in size
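Chicken DT40 Tdp1-/- cells stably complemented with human TDP1 were seeded at 400 cells/well in medium containing 20 nM camptothecin, exposed to pin-transferred compounds, and grown at 37 °C for at least 48 hr. Viability was read as ATP luminescence.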
RORg inh – inhibitors of mouse ROR gamma transcriptional activity. Drosophila S2 Gal4-RORgamma UAS-luciferase reporter, 20 h. Potency, µM (series often up to 53.6 µM), usual class: inhibitors. 310,000 tested, 5.4% active; further: nearly all actives have a fitted effect of over 60% in size
Target sequence (P51450 whole entry, looked up, the tested form may be a part): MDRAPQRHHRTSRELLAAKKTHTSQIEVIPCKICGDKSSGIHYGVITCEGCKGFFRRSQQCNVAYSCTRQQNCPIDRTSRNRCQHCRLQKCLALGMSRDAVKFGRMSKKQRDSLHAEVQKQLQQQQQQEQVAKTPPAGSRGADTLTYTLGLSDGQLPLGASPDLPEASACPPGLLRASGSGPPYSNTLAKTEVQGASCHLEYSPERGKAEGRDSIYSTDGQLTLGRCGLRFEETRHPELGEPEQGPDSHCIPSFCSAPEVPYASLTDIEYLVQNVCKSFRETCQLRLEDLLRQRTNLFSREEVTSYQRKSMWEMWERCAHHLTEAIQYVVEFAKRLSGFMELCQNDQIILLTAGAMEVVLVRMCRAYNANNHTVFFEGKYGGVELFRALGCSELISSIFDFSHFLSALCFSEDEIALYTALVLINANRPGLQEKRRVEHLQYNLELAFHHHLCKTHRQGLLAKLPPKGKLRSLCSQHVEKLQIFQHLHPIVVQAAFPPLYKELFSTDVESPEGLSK
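Luminescence from a UAS-regulated Photinus luciferase reporter in stably transfected Drosophila Schneider cells is measured; decreased signal marks ROR gamma inhibition. Fusion expression is induced by 700 uM copper sulfate for 20 hr.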
ELG1 repair inh – blocks ELG1-dependent DNA repair in HEK293T cells; AID 504467; HEK293T ELG1-luciferase reporter, luminescence, 16 h; DNA damage induced by 5-fluorouridine; Potency, µM (highest dose often 46.1 µM), hits mostly inhibitors; 330,000 tested, 2.3% active; further: nearly all actives have a fitted effect of over 55% in size
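5-Fluorouridine DNA damage + compound/DMSO, 2,000 cells/well, 16 h, 37 °C/5% CO2. ONE-Glo, 30 min RT, luminescence. Readout = decrease in reporter signal.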
Gal4-VP16 FLuc – Gal4-VP16 reporter inhibition counter-screen; Drosophila S2 Gal4-VP16 UAS-luciferase, luminescence, 20 h; Potency, µM (top dose mostly 53.6 µM), usual class: inhibitors; 310,000 tested, 3.5% active; AID 2546;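 further: Gal4-VP16 expression switched on by copper sulfate through the metallothionein promoter; nearly all actives have a fitted effect of over 50% in size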
Numbers stand for hits; 0 = inactive; ? = inconclusive; - = not tested or not shown; ! = not confirmed by another sample; [ ] = another dose, or the depositor's remark. Compounds with a hit are over-represented: about 21% of the library has one in this group of screens. Unless noted, the call rests on the fitted dose curve; in most records, active means well fitted curve in the direction sought with a large enough effect; inconclusive means small, poorly fitted or top-dose-only effect, or another doubt; inactive means no such curve, though single readings can be large; an effect the other way counts as inactive or inconclusive.

SMILES	TDP1 cell noCPT	IL1B secr inh	DT40 TDP1 CPT	RORg inh	ELG1 repair inh	Gal4-VP16 FLuc
CC1(C)OC(=O)C2=C(C[C@@H](CCc3ccccc3)O[C@H]2C2CCCC2)O1	?	0	?	-	-	-
CCCN1CCN(CCCNC(=O)c2ccc3c(c2)sc2nc(-c4ccc(C)cc4)cn23)CC1	1.2µM	-	1.3µM	-	-	-
Cc1cc(N2CCN(c3ccccc3)CC2)nc(NCc2ccccc2)n1	16.4µM	0	20.6µM	0	0	0
Cc1cccc(Cc2c(C)nc3nc(SCC(=O)O)nn3c2C)c1	0	0	0	0	0	0
CC(C)NC(=O)c1ccc2sc([C@H]3C[C@H](O)[C@@H](CO)O3)nc2c1	0	0	0	-	-	-
CSc1ccc(CN(C)Cc2cc(=O)oc3c(C)c(C)ccc23)cc1	?	0	20.6µM	0	?	?
COc1ccc(-c2noc(CCC(=O)Nc3cccnc3)n2)cc1	?	0	?	?	0	0
CCOC(=O)C(Cc1ccccc1)NC(=O)CCc1c(C)nc2nc(C)nn2c1C (stereo unspecified)	23.1µM!	?	?	0	0	0
CCC1CCCCN1S(=O)(=O)c1ccc(C(=O)N(CCCN(C)C)c2nc3cc4c(cc3s2)OCO4)cc1 (stereo unspecified)	?	-80.3	16.4µM	?	0	?
Cc1cc(C(=O)NCc2ccccc2Cl)c2ccccc2n1	?	0	0	?	0	?
CCOC(=O)C1=C(CSc2nccn2C)NC(=O)NC1c1cc(C)ccc1C (stereo unspecified)	0	0	0	0	0	0
CC(C)S(=O)(=O)N1CCCC(c2cc(C(=O)Nc3ccc(F)c(Cl)c3)no2)C1 (stereo unspecified)	?	0	?	-	-	-
N#Cc1ccc(C2=NC(C(F)(F)F)(C(F)(F)F)c3c(n(Cc4ccco4)c(=O)[nH]c3=O)N2)cc1	0	0	0	13µM	?	?
CC(C)NC(=O)CSc1ccccc1C(=O)NNC(=O)Cn1ccc(C(F)(F)F)n1	?	0	0	-	0	-
CS(=O)(=O)N1CCc2cc(C(=O)Nc3cccc([N+](=O)[O-])c3)ccc21	?	0	0	0[1.91 µM]	?	0
CCC(=O)N1CCc2cc(S(=O)(=O)CCC(=O)N3CCN(c4cccc(C)c4)C(C)C3)ccc21 (stereo unspecified)	4.61µM	-	11.6µM	-	-	-
COc1ccc(Nc2nc(-c3sc(C)nc3C)cs2)c(OC)c1	8.2µM	0	6.5µM	0	?	0
COC(=O)Cn1c(=N)n(CCN2CCCCC2)c2ccccc21	0	0	0	0	0	0
COc1cc(/C=C(\C#N)c2nc3ccc(C)cc3[nH]2)cc([N+](=O)[O-])c1O	21µM	0	?	0	?	0
O=C1Nc2ccc(Br)cc2C1=Nc1cccnc1	8.2µM	0	12µM	0	?	0
COCCn1c(=O)cnc2cnc(Nc3ccccc3)nc21	14.6µM	-	9.2µM	0	-	?
CCOC(=O)C1CCN(C(=O)c2ccc3c(c2)sc2nc(-c4ccc(C)cc4)cn23)CC1	?	-	0	-	-	-
CCOc1cccc(/C=N/NC(=O)c2cc(-c3cccn3C)n[nH]2)c1O	9.2µM	0	5.8µM	2.82µM	?	5.01µM
Cc1ccc(NC(=O)Nc2c(C)n(C)n(-c3ccccc3)c2=O)cc1	0	0	0	0	0	0
O=C(CN1CCN(Cc2ccc(F)cc2)C1=O)NCc1ccc(F)cc1	0	-	0	-	-	-
SMILES	TDP1 cell noCPT	IL1B secr inh	DT40 TDP1 CPT	RORg inh	ELG1 repair inh	Gal4-VP16 FLuc
COc1ccc(CCNC(=O)c2c(C)oc3ncnc(N4CCOCC4)c23)c(OC)c1	0	-	0	-	-	-
CCN(CCO)Cc1cc(=O)oc2c(C)c(C)ccc12	0	0	0	0	0	0
COc1cc(/C=C/c2ccc3cccc(O)c3n2)cc(OC)c1OC	?	-102.2	?	?	?	?
O=C(NCC(c1cccs1)N1CCOCC1)c1ccc(Cl)nc1 (stereo unspecified)	0	0	0	-	0	-
CCCCCCn1c(=O)n2n(c1=O)[C@@H]1CN(S(=O)(=O)c3ccc(C)cc3)C[C@]1(O)[C@@H](OC(=O)NCc1ccco1)C2	23µM	?	?	-	-	-
CC(C)(C)C1=C(C#N)C(c2ccc3c(c2)OCO3)C(C#N)=C(N)O1 (stereo unspecified)	0	0	?	0	0	0
CSc1ccccc1NC(=O)CN(C)C(=O)CNC(=O)c1ccc(Oc2ccccc2)cc1	?	0	?	-	-	-
COc1ccccc1OCCCOc1ccc(C)cc1Br	?	0	0	0	?	0
COc1ccc(-c2c3c(=O)n(C)c(=O)n(C)c3c3c(-c4ccccc4)nc4ccccc4n23)cc1	2.31µM	-	0	-	-	-
O=C(Sc1ccc(Cl)cc1)c1cccc(Cn2cc(C(F)(F)F)ccc2=O)c1	16µM	0	18µM	0	0	0
O=C(c1ccc([N+](=O)[O-])o1)N1CCc2ccccc21	12µM	?	10µM	0	?	0
O=C(N/N=C/c1c[nH]c2ccccc12)c1ccc(Br)cc1	0	?	0	?	?	?
Cc1ccc(C)c(CN2C(=O)C(=O)c3ccccc32)c1	0.92µM	-	1.16µM	-	-	-
C(=NN=C1c2ccccc2-c2ccccc21)c1c[nH]c2ccccc12	?	-103	?	-	-	-
CN(C)CCNC(=O)c1ccc(CS(=O)(=O)c2c(Cl)cccc2Cl)o1	0	0	0	?	0	0
CN1C(=O)c2cccc3c(S(=O)(=O)N(C)C)ccc1c23	0	0	0	0[1.91 µM]	?	0
CCC(C)NC(=O)c1csc2c1CCCCC2 (stereo unspecified)	0	0	0	0	?	0
COCCN(CC(=O)Nc1cccc(C)c1C)C(=O)Cc1cccs1	0	0	0	-	0	-
Cc1nc2ccccc2c(=O)n1CCc1ccccc1	?	0	?	0	0	0
C[C@@H](NC(=O)c1nc[nH]c1C(=O)N[C@@H](Cc1ccccc1)C(=O)OCc1ccccc1)c1ccccc1	18.4µM	0	?	5.62µM	0	7.08µM
COc1cccc(-c2ccc3c(N)c(C(=O)Nc4cc(C(F)(F)F)ccc4OC)sc3n2)c1	0	-	0	-	-	-
Cc1sc(NC(=O)C2CCCCC2C(=O)O)c(C(N)=O)c1-c1ccc(C(C)(C)C)cc1 (stereo unspecified)	0	0	0	?	?	0

Screening results from PubChem BioAssay.
